# Laboratory results reported in the supplement of paper PMC6555819.
# Experiments:
# Test in all cases: PBM binding z-score (relative to random genomic background probes); higher = stronger binding; sequences stand for … in GC…GCGATTGACAGCGTAGAATGAAGG
# [1] = system: FXR:RXRa (NR concentration 270 nM, RXRa partner concentration 90 nM)
# Method in brief: (§1)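 For binding z-scores, the reference was random background probes on custom Agilent 4×180K protein-binding microarrays. These arrays were incubated 1 h with ligand-free nuclear receptor dimers in PBS pH 7.4, 2% milk, 0.02% Triton X-100, 1 mM DTT, 0.2 mg/mL BSA and 0.4 mg/ml salmon testes DNA. Fluorescence was scanned after antibody detection of each partner (one per run) and regression-normalized.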
# [2] = system: LXRa:RXRa (NR concentration 270 nM, RXRa partner concentration 90 nM)
# Method in brief: as §1
# [3] = system: LXRa homodimer (NR concentration 270 nM)
# Method in brief: as §1
# [4] = system: LXRb:RXRa (NR concentration 270 nM, RXRa partner concentration 90 nM)
# Method in brief: as §1
# [5] = system: LXRb homodimer (NR concentration 270 nM)
# Method in brief: as §1
# [6] = system: PPARa:RXRa (NR concentration 270 nM, RXRa partner concentration 90 nM)
# Method in brief: as §1
# [7] = system: PPARg:RXRa (NR concentration 180 nM, RXRa partner concentration 90 nM)
# Method in brief: as §1
# [8] = system: PPARg:RXRa 270nM:90nM, anti-RXR (NR concentration 270 nM, RXRa partner concentration 90 nM)
# Method in brief: as §1
# [9] = system: PPARg:RXRa 30nM:10nM, anti-RXR (NR concentration 30 nM, RXRa partner concentration 10 nM)
# Method in brief: as §1
# [10] = system: PPARg:RXRa 90nM:30nM, anti-RXR (NR concentration 90 nM, RXRa partner concentration 30 nM)
# Method in brief: as §1
# [11] = system: PPARg:RXRa DBDmut IVT, anti-RXR (DBD mutation: RXRa K156A/R161A, NR concentration 270 nM, RXRa partner concentration 90 nM)
# Method in brief: as §1
# [12] = system: PPARg:RXRa IVT, anti-PPARg (NR concentration 270 nM, RXRa partner concentration 90 nM)
# Method in brief: as §1
# [13] = system: PPARg DBDmut:RXRa IVT, anti-PPARg (DBD mutation: PPARg1 K132A/R137A, NR concentration 270 nM, RXRa partner concentration 90 nM)
# Method in brief: as §1
# [14] = system: PPARg DBDmut IVT, anti-PPARg (DBD mutation: PPARg1 K132A/R137A, NR concentration 270 nM)
# Method in brief: as §1
# [15] = system: PPARg homodimer (NR concentration 180 nM)
# Method in brief: as §1
# [16] = system: PXR:RXRa (NR concentration 270 nM, RXRa partner concentration 90 nM)
# Method in brief: as §1
# [17] = system: PXR homodimer (NR concentration 270 nM)
# Method in brief: as §1
# [18] = system: RARa:RXR (NR concentration 270 nM, RXRa partner concentration 90 nM)
# Method in brief: as §1
# [19] = system: RARa homodimer (NR concentration 270 nM)
# Method in brief: as §1
# [20] = system: RARb:RXRa (NR concentration 270 nM, RXRa partner concentration 90 nM)
# Method in brief: as §1
Sequence,PBM binding z-score [1],PBM binding z-score [2],PBM binding z-score [3],PBM binding z-score [4],PBM binding z-score [5],PBM binding z-score [6],PBM binding z-score [7],PBM binding z-score [8],PBM binding z-score [9],PBM binding z-score [10],PBM binding z-score [11],PBM binding z-score [12],PBM binding z-score [13],PBM binding z-score [14],PBM binding z-score [15],PBM binding z-score [16],PBM binding z-score [17],PBM binding z-score [18],PBM binding z-score [19],PBM binding z-score [20]
ACTATTAGTTGAGGCGAGGGCAACCGATAGGTTG,0.489,0.289,0.0582,0.0711,0.108,0.378,0.389,0.0046,0.138,-0.0218,0.169,0.559,0.713,0.82,0.794,0.918,0.305,0.644,0.393,1.4
CGTCCAAGGTCAAGGTCGGTGAAAGAGACTCGAA,7.27,5.92,0.458,4.22,0.00899,5.85,5.34,5.83,2.16,4.39,3.16,4.02,-0.058,-0.563,2.86,4.31,0.887,5.05,0.962,5.34
TCTAGTAGATCAAAGGTTAAGAAAGCCGAAGCCT,1.56,2.07,0.141,1.98,-0.538,4.8,8.6,8.24,8.54,8.99,2.37,3.82,0.0215,0.532,1.09,1.86,-0.328,2.97,0.336,1.72
ATATGTAGGTTATCGGGTCATTCGGTTTGCGCAT,3.2,3.11,1.78,2.85,1.02,4.68,6.96,5.9,3.48,6.13,7.54,7.29,1.79,2.8,2.29,3.5,5.62,3.42,1.12,2.45
ACAGACAGGTGAGTAAAGGTAACTCAGCTGGACG,0.171,0.4,-0.568,-0.0938,-0.506,0.95,1.25,1.64,0.681,1.27,0.353,1.07,0.151,-0.231,-0.162,0.082,-0.77,1.06,-0.0924,0.798
CCTACTGGGCCATCAGGTCATTGTTATCAACGTT,1.46,1.31,1.14,1.7,-0.00639,2.76,2.54,3.66,1.36,2.74,4.42,5.23,1.61,0.711,1.35,1.63,0.409,2.03,0.317,2.07
TAGCCTATGTCATGGGCCAGTATACCACGCGAAC,-0.15,-0.356,-0.253,-0.589,-0.827,-0.267,0.56,-0.0658,-0.369,-0.213,-0.759,0.165,-0.733,0.201,-0.377,-0.487,-0.151,0.249,-0.171,0.192
ACTATTAGTTGACTTACGGCAACCGATACGACGC,0.213,0.066,0.174,0.412,0.908,-0.179,1.09,0.0509,0.212,0.113,-0.0111,0.189,0.614,1.35,0.496,-0.0445,-0.0464,0.256,0.942,0.199
CCTATTAGTGGACCATAAGGGCAACCGAAGCTCG,0.107,0.131,0.000985,0.0463,0.134,0.591,0.711,1.08,0.116,0.489,1.43,0.991,0.0446,-0.555,0.856,0.215,0.612,0.424,0.803,1.22
ACAGACAGTTGATGAAGGTAACTCAGGCTATCAT,0.165,-0.156,-0.193,-0.191,0.0371,-0.00843,0.507,-0.149,-0.0201,-0.134,-0.364,-0.0113,0.732,0.538,0.771,0.245,0.258,0.287,0.632,0.225
CCTTATGGGTCAAGGTTATAGCACGGGTGGTACG,4.02,2.78,0.0856,2.3,-0.169,4.23,5.35,5.19,2.54,4.72,4.52,5.46,1.19,0.531,2.47,2.43,0.248,3.32,0.847,3.63
AGAACGAAGGCAATGAGTTGATAGCACGGGTGGC,-0.744,-0.976,-0.545,-0.999,-1.01,-0.613,0.809,-0.61,-0.619,-0.608,-0.602,-0.376,0.0932,-0.515,-1.7,-0.512,-0.132,-0.69,-0.881,-0.477
CGTCCAAGGTCAGAGGTCAGTGAAGAGATGACGG,6.67,5.39,1.56,4.73,0.465,6.09,8.26,6.86,5.6,7.06,2.44,4.65,0.388,-0.499,3.51,5.72,1.13,7.11,0.938,5.55
AGTCAAAGTTCAGGACGAGGTAACGTAGAGCACG,4.1,3.8,1.01,2.04,0.385,3.59,4.68,4.62,2.13,3.9,0.103,2.2,0.482,0.536,1.57,2.79,0.943,2.87,0.443,4.25
GCGACTGGGACATCAGCAGGTTACCATAACTTAA,-0.41,-0.456,-0.462,-0.188,-0.768,0.248,0.495,-0.264,-0.28,-0.281,1.95,1.18,-0.236,-1.24,-0.146,-0.226,-0.651,-0.109,-0.694,0.0627
